# Bioassay records: PubChem BioAssay, Sanford-Burnham Center for Chemical Genomics
# SENP8 block-1: SENP8 (human) protease inhibition. 0.64% of 360,000 active. inhibition, % at 20 µM. recombinant SENP8, Nedd8 substrate fluorescence. AID 602440; in the data active means inhibition mostly above about 40%, no sharp cut-off; inactive means mostly below about 27%
# SENP8 block-2: blocks the human protease SENP8; Q96LD8; purified SENP8, Z-RLRGG-aminoluciferin cleavage, luminescence; inhibition, % at 10 µM; 1.2% of 330,000 active; AID 2540; in the data active means inhibition above about 50%
# C8 TRAIL sens: sensitizes caspase-8 expressing cells to TRAIL; NB7+C8 cells + TRAIL, ATPlite viability luminescence; inhibition (viability loss, TRAIL sensitization), % at 10 µM; 1% of 360,000 active;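 active means compounds causing at least 50% loss of cell viability in the single-dose screen, relative to plate controls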
# PPC-1+TRAIL kill: compounds killing PPC-1 cancer cells with TRAIL present (potentiator screen, no TRAIL-free arm). 0.41% of 220,000 active. cell killing (% activity), % at 4 µM or 5 µM. PPC-1 cells + TRAIL, ATPLite viability luminescence;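 active means cell killing above 50% in the first pass at 4 µM, then a duplicate retest at 5 µM averaging 50% or more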
# SENP6 inh: SENP6 protease inhibition | Recombinant SENP6 catalytic domain, aminoluciferin luminescence | 1.8% of 330,000 active | inhibition, % at 10 µM;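 active means inhibition above about 50% at the single tested dose, limit read from the data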
# SENP7 inh: blocks the human protease SENP7; inhibition, % at 5 µM; Q9BQF6; recombinant SENP7, Z-RLRGG-aminoluciferin luminescence, 40 min; 1.5% of 330,000 active;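 active means inhibition above about 50% at the single test dose, limit read from the data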
# Target sequence (Q9BQF6 706-1050 limits assumed): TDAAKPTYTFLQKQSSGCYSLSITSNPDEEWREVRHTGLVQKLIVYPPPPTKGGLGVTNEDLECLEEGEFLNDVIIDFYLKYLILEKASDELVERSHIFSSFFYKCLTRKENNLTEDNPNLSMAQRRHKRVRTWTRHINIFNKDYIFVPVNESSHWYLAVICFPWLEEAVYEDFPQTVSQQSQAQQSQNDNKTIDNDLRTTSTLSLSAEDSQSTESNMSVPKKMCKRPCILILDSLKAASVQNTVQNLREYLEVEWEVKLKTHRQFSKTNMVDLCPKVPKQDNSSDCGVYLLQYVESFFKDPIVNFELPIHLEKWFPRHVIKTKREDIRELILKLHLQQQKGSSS
# SENP8 conf: human SENP8 inhibition, confirmed; inhibition, % at 12.5 µM; 40% of 6,200 active; AID 488912; shares compounds with SENP7 inh; Recombinant SENP8, Z-RLRGG-aminoluciferin luminescence, 60 min;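 active means mean inhibition across replicates above about 50%, limit read from the data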
# SENP6 conf: human SENP6 inhibition, confirmed. inhibition, % at 12.5 µM. 58% of 6,200 active. shares compounds with SENP7 inh. recombinant SENP6, Z-RLRGG-aminoluciferin luminescence. AID 488915
# SENP7 confirm: human SENP7 inhibition, confirmed; shares compounds with SENP7 inh; recombinant SENP7, Z-RLRGG-aminoluciferin luminescence, 40 min; inhibition, % at 12.5 µM; 69% of 6,200 active
# Casp3 select: selectivity test for SENP inhibitors: human caspase-3 inhibition; inhibition, % at 12.5 µM; purified caspase-3, Z-DEVD-aminoluciferin luminescence, 60 min; shares compounds with SENP7 inh; AID 488918; 60% of 6,200 active;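 active means mean inhibition above about 50%, limit read from the data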
# SENP luc ctr: luminescence interference (SENP counter-screen). AID 488919. Pre-incubated SENP8/Z-RLRGG-aminoluciferin, luciferase luminescence interference. 39% of 6,200 active. shares compounds with SENP7 inh. inhibition, % at 12.5 µM;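 active means mean inhibition above about 50% when retested at one dose, limit read from the data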
# Hits are given with their value; - = inactive; . = no result shown. Rows were chosen to be rich in hits. Some 3% of all compounds tested hit in one or more screens of this group.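 How the source made its calls, unless noted: active means mean inhibition above about 50% in the one-dose retest (limit read from the data); inactive means the rest.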
SMILES,SENP8 block-1,SENP8 block-2,C8 TRAIL sens,PPC-1+TRAIL kill,SENP6 inh,SENP7 inh,SENP8 conf,SENP6 conf,SENP7 confirm,Casp3 select,SENP luc ctr
CC(/C=C/c1cccc([N+](=O)[O-])c1)=N/NC(=O)c1cccnc1,-,-,-,-,-,-,.,.,.,.,.
CCCCSC(=O)Nc1ccccc1,-,52,-,-,80,71,-,73,90,65,55
O=C(Cn1ncc(Cl)c(Cl)c1=O)NC1CCS(=O)(=O)C1 (centres undefined),-,-,-,-,-,-,.,.,.,.,.
Cc1cc(C)n2nc(C(F)(F)F)c(-c3ccccc3)c2n1,-,-,-,-,-,-,.,.,.,.,.
CCCCc1n(CC(=O)c2ccc(Cl)cc2)c2ccccc2[n+]1C,-,-,-,-,-,-,.,.,.,.,.
CC(C)c1cc(C(=O)Nc2cccnc2)no1,-,-,-,-,62.3,63.4,61.0,56.2,85.7,88.2,64.6
CCOC(=O)C1(CCOC)CCN(Cc2nc(C(C)C)cs2)CC1,-,-,-,-,-,-,.,.,.,.,.
N#C/C(=C/c1cccs1)c1nc2ccccc2[nH]1,-,-,-,-,-,57,-,-,84,58,-
C/C(=N\NC(=O)c1cc(C)nc2ccccc12)c1ccco1,-,-,-,-,-,-,.,.,.,.,.
CCOC(=O)c1sc(NC(=O)c2ccc(C)s2)cc1C,-,-,-,-,-,73,-,-,71,-,-
COc1cccc(C(=O)Nc2nnc(SCC(=O)Nc3ccc(NC(C)=O)cc3)s2)c1,-,55,68,.,70,-,-,61,86,67,-
CC(=O)Nc1cccc(-c2csc(Nc3ncccn3)n2)c1,.,.,.,-,.,.,.,.,.,.,.
Cc1ccsc1/C=N/Nc1nc2ccccc2s1,-,72,-,-,87,86,-,62,87,-,58
Oc1ccccc1C=NNc1nc2ccccc2s1,-,.,-,.,.,.,.,.,.,.,.
CCOC(=O)c1cnc2c(C)c(Cl)ccc2c1N1CCN(CC)CC1,-,-,-,.,-,-,.,.,.,.,.
COc1ccc(C(=O)Nc2ccc3c(c2)C(=O)c2ccccc2C3=O)cc1OC,-,-,-,-,-,-,.,.,.,.,.
O=C(Nc1cccnc1)c1cc(-c2ccccc2)on1,-,-,-,-,74.6,68.9,-,-,85.6,75.1,-
Fc1ccccc1-c1nc(-c2ccc(-c3nn[nH]n3)cc2)no1,-,96.2,-,.,97.0,91.7,98.0,98.5,102.2,96.3,97.6
COc1ccc2nc(NC(=O)c3ccc(F)cc3)sc2c1,-,-,-,.,64,90,-,-,-,-,-
COCC#Cc1ccc2c(c1)O[C@@H](CN(C)S(=O)(=O)c1cccc(F)c1)[C@@H](C)CN([C@H](C)CO)S2(=O)=O,-,.,-,.,.,.,.,.,.,.,.
Brc1ccccc1-c1nc(-c2ccccc2)no1,.,95.3,.,-,96.9,98.0,-,99.1,103.1,93.5,91.3
CCOc1ccc(NC(=O)[C@@H]2CCC(=O)N2C2OC(=O)c3ccccc32)cc1 (some centres undefined),-,-,-,.,-,-,.,.,.,.,.
COc1ccc(-c2ccc(-c3noc(-c4ccccc4F)n3)c(OC)n2)cc1,-,.,-,-,.,.,.,.,.,.,.
CN[C@@H](CO)C(=O)NC[C@H]1O[C@@H](n2cnc3c(N)ncnc32)[C@H](O)[C@@H]1O,-,.,-,.,.,.,.,.,.,.,.
Cc1cc(C=C2C(=O)CCCC2=O)c(C)n1-c1ccccc1,-,-,-,-,-,-,.,.,.,.,.
CC(=O)N1CC=C2C(C#N)=C(N)C(C#N)(C#N)[C@H](c3ccoc3)[C@H]2C1,-,-,-,-,-,-,.,.,.,.,.
C=CCn1c(/N=C/c2ccc(N(C)C)cc2)nc2ccccc21,-,71,-,-,77,-,81,78,94,75,85
COC(CNC(=O)CN1CCN(Cc2ccc(F)cc2Cl)C1=O)OC,-,-,-,.,-,-,.,.,.,.,.
